Hit rate of the full screen: of about 5,500 compounds, about 2,000 (36%) were called active. Another 18% or so got no clear call; they are omitted. No stated cut-off is given here; in the data, active means normalized growth mostly below about 0.91 (no sharp cut-off); inconclusive means no clear call, values can overlap the other calls; inactive means mostly above about 0.92. Some of the results follow.
Test: chemical genetic growth profiling, strain panel (AID 1159580);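 further: tested at 20 µM; growth read once vehicle control cultures reached saturation at 30 °C; 1 = growth at the plate median or of vehicle wells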
Conditions: growth OD

Measured: normalized growth

COc1cc(C(=O)NCc2ccc(OCCN(C)C)cc2)cc(OC)c1OC
inactive: S. cerevisiae deletion strains, locus YJL187C, strain SWE1, stronger effect = lower value 0.99 | S. cerevisiae deletion strains, locus YJR043C, strain POL32, stronger effect = lower value 0.984 | S. cerevisiae deletion strains, locus YJR066W, strain TOR1, stronger effect = lower value 0.929 | S. cerevisiae deletion strains, locus YKL009W, strain mrt4, stronger effect = lower value 1.01 | S. cerevisiae deletion strains, locus YKL068W, stronger effect = lower value 0.978 | S. cerevisiae deletion strains, locus YKL085W, strain MDH1 (second series), stronger effect = lower value 0.975 | S. cerevisiae deletion strains, locus YKL085W, strain MDH1, stronger effect = lower value 0.975 | S. cerevisiae deletion strains, locus YKL160W, strain elf1, stronger effect = lower value 0.947 | S. cerevisiae deletion strains, locus YKL190W, strain CNB1, stronger effect = lower value 0.986 | S. cerevisiae deletion strains, locus YKR001C, strain vps1, stronger effect = lower value 0.983 | S. cerevisiae deletion strains, locus YKR026C, strain gcn3, stronger effect = lower value 0.989 | S. cerevisiae deletion strains, locus YKR091W, strain srl3, stronger effect = lower value 0.993 | S. cerevisiae deletion strains, locus YLL001W, strain dnm1, stronger effect = lower value 1 | S. cerevisiae deletion strains, locus YLL026W, stronger effect = lower value 1 | S. cerevisiae deletion strains, locus YLL041C, strain sdh2, stronger effect = lower value 1 | S. cerevisiae deletion strains, locus YLR027C, strain aat2, stronger effect = lower value 0.996 | S. cerevisiae deletion strains, locus YLR039C, strain RIC1, stronger effect = lower value 0.954 | S. cerevisiae deletion strains, locus YLR058C, strain SHM2, stronger effect = lower value 0.97 | S. cerevisiae deletion strains, locus YLR102C, strain apc9, stronger effect = lower value 0.984 | S. cerevisiae deletion strains, locus YLR113W, strain HOG1, stronger effect = lower value 0.986 | S. cerevisiae deletion strains, locus YLR221C, strain rsa3, stronger effect = lower value 1.01 | S. cerevisiae deletion strains, locus YLR258W, strain gsy2, stronger effect = lower value 0.999 | S. cerevisiae deletion strains, locus YLR262C, strain YPT6 (second series), stronger effect = lower value 1.02 | S. cerevisiae deletion strains, locus YLR262C, strain YPT6, stronger effect = lower value 0.965 | S. cerevisiae deletion strains, locus YLR268W, strain sec22, stronger effect = lower value 0.971 | S. cerevisiae deletion strains, locus YLR320W, strain mms22, stronger effect = lower value 0.978 | S. cerevisiae deletion strains, locus YLR330W, strain CHS5, stronger effect = lower value 0.999 | S. cerevisiae deletion strains, locus YLR342W, strain FKS1 (second series), stronger effect = lower value 1.07 | S. cerevisiae deletion strains, locus YLR342W, strain FKS1, stronger effect = lower value 0.991 | S. cerevisiae deletion strains, locus YLR357W, strain rsc2, stronger effect = lower value 0.959 | S. cerevisiae deletion strains, locus YLR370C, strain arc18, stronger effect = lower value 0.99 | S. cerevisiae deletion strains, locus YLR371W, strain rom2, stronger effect = lower value 0.984 | S. cerevisiae deletion strains, locus YLR384C, strain iki3, stronger effect = lower value 1 | S. cerevisiae deletion strains, locus YLR418C, strain cdc73, stronger effect = lower value 1.01 | S. cerevisiae deletion strains, locus YML016C, strain PPZ1, stronger effect = lower value 0.991 | S. cerevisiae deletion strains, locus YML032C, strain rad52, stronger effect = lower value 0.987 | S. cerevisiae deletion strains, locus YML120C, strain ndi1, stronger effect = lower value 1.01 | S. cerevisiae deletion strains, locus YML124C, strain tub3, stronger effect = lower value 0.982 | S. cerevisiae deletion strains, locus YMR058W, strain fet3, stronger effect = lower value 1.02 | S. cerevisiae deletion strains, locus YMR078C, strain ctf18, stronger effect = lower value 0.984 | S. cerevisiae deletion strains, locus YMR125W, strain sto1, stronger effect = lower value 0.961 | S. cerevisiae deletion strains, locus YMR129W, stronger effect = lower value 1.01 | S. cerevisiae deletion strains, locus YMR205C, strain PFK2, stronger effect = lower value 0.992 | S. cerevisiae deletion strains, locus YMR223W, strain ubp8, stronger effect = lower value 1.03 | S. cerevisiae deletion strains, locus YMR231W, strain pep5, stronger effect = lower value 1 | S. cerevisiae deletion strains, locus YMR307W, strain GAS1, stronger effect = lower value 1.05 | S. cerevisiae deletion strains, locus YNL067W, strain RPL9B, stronger effect = lower value 0.972 | S. cerevisiae deletion strains, locus YNL071W, strain lat1, stronger effect = lower value 0.991 | S. cerevisiae deletion strains, locus YNL183C, strain NPR1, stronger effect = lower value 0.937 | S. cerevisiae deletion strains, locus YNL209W, strain ssb2, stronger effect = lower value 0.988 | S. cerevisiae deletion strains, locus YNL233W, strain BNI4, stronger effect = lower value 0.994 | S. cerevisiae deletion strains, locus YNL248C, strain rpa49, stronger effect = lower value 0.95 | S. cerevisiae deletion strains, locus YNL250W, strain rad50, stronger effect = lower value 0.977 | S. cerevisiae deletion strains, locus YNL271C, strain bni1, stronger effect = lower value 0.976 | S. cerevisiae deletion strains, locus YNL298W, strain CLA4, stronger effect = lower value 0.997 | S. cerevisiae deletion strains, locus YNL307C, strain MCK1, stronger effect = lower value 0.98 | S. cerevisiae deletion strains, locus YNL322C, strain KRE1 (second series), stronger effect = lower value 0.983 | S. cerevisiae deletion strains, locus YNL322C, strain KRE1, stronger effect = lower value 0.984 | S. cerevisiae deletion strains, locus YNR049C, strain mso1, stronger effect = lower value 1 | S. cerevisiae deletion strains, locus YNR052C, strain pop2, stronger effect = lower value 0.988 | S. cerevisiae deletion strains, locus YOL012C, strain htz1 1.41 | S. cerevisiae deletion strains, locus YOL147C, strain pex11, stronger effect = lower value 0.991 | S. cerevisiae deletion strains, locus YOR001W, strain rrp6, stronger effect = lower value 1.01 | S. cerevisiae deletion strains, locus YOR061W, strain CKA2, stronger effect = lower value 0.962 | S. cerevisiae deletion strains, locus YOR069W, strain VPS5, stronger effect = lower value 0.997 | S. cerevisiae deletion strains, locus YOR070C, strain gyp1, stronger effect = lower value 0.997 | S. cerevisiae deletion strains, locus YOR080W, strain dia2, stronger effect = lower value 0.997 | S. cerevisiae deletion strains, locus YOR083W, strain WHI5, stronger effect = lower value 0.927 | S. cerevisiae deletion strains, locus YOR106W, strain vam3, stronger effect = lower value 0.98 | S. cerevisiae deletion strains, locus YOR136W, strain idh2, stronger effect = lower value 0.98 | S. cerevisiae deletion strains, locus YOR144C, strain elg1, stronger effect = lower value 0.993 | S. cerevisiae deletion strains, locus YOR184W, strain ser1, stronger effect = lower value 0.985 | S. cerevisiae deletion strains, locus YOR231W, strain MKK1, stronger effect = lower value 0.984 | S. cerevisiae deletion strains, locus YOR265W, strain rbl2, stronger effect = lower value 1 | S. cerevisiae deletion strains, locus YOR270C, strain vph1, stronger effect = lower value 0.973 | S. cerevisiae deletion strains, locus YOR290C, strain snf2, stronger effect = lower value 0.972 | S. cerevisiae deletion strains, locus YOR316C, strain cot1, stronger effect = lower value 0.977 | S. cerevisiae deletion strains, locus YPL051W, strain arl3, stronger effect = lower value 0.982 | S. cerevisiae deletion strains, locus YPL055C, strain LGE1, stronger effect = lower value 0.931 | S. cerevisiae deletion strains, locus YPL078C, strain atp4, stronger effect = lower value 0.965 | S. cerevisiae deletion strains, locus YPL106C, strain sse1, stronger effect = lower value 0.935 | S. cerevisiae deletion strains, locus YPL240C, strain hsp82, stronger effect = lower value 0.995 | S. cerevisiae deletion strains, locus YPL256C, strain CLN2, stronger effect = lower value 0.97 | S. cerevisiae deletion strains, locus YPR119W, strain clb2, stronger effect = lower value 0.981 | S. cerevisiae deletion strains, locus YPR141C, strain kar3, stronger effect = lower value 0.969 | S. cerevisiae deletion strains, locus YPR163C, strain tif3, stronger effect = lower value 0.988 | S. cerevisiae deletion strains, locus YPR167C, strain met16, stronger effect = lower value 0.994 | S. cerevisiae deletion strains, strain wtn01, stronger effect = lower value 1 | S. cerevisiae strains, strain wild type, stronger effect = lower value 0.979
